High-throughput results as filed in PubChem.
Vif-APOBEC3G blk – blocks the Vif interaction with human APOBEC3G; AID 602310; hit rate 0.076% among 410,000; Q9HC16; HeLa A3G-eYFP + Vif (tagged APOBEC3G with the HIV-1 protein that degrades it), YFP fluorescence, overnight; Potency, µM (top dose mostly 46.1 µM), actives largely listed as inhibitors; further: nearly all actives have a fitted effect of over 60% in size
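HeLa cells stably expressing Vif and C-terminally eYFP-tagged A3G, seeded overnight at 37 deg C, then exposed to compound by pintool overnight at 37 deg C. Rise in yellow fluorescence (Ex 488/Em 500-530, Acumen) marks blocked Vif-driven A3G degradation.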
mIDH1 inhibitor – blocks human mutant IDH1 R132H enzyme; O75874; IDH1-R132H enzyme, NADPH consumption, diaphorase/resazurin fluorescence; Potency, µM (highest dose often 76.6 µM), most hits filed as inhibitors; hit rate 0.093% among 390,000; AID 602179; further: nearly all actives have a fitted effect of over 65% in size
Target sequence (O75874 whole entry R132H, stated change not applied): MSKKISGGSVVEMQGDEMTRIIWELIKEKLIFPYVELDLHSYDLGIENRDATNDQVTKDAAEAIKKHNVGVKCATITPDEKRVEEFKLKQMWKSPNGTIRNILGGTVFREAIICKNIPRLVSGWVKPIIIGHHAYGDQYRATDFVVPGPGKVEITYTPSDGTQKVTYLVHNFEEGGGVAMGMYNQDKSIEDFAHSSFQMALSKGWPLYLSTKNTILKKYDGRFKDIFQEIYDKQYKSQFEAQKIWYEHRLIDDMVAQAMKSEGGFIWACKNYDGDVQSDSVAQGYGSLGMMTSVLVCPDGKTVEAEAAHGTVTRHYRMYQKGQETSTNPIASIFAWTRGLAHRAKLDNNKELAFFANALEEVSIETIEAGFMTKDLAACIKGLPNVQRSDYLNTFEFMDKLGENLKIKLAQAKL
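IDH1-R132H (0.5 ug/mL) preincubated 30 min with compound, then NADPH (0.016 mM) and alpha-KG (2 mM) added; 80 min at RT, pH 7.5. Remaining NADPH coupled via diaphorase/resazurin to fluorescence (540/590 nm); concentration-response curves normalized to no-enzyme control.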
LDHA block – LDHA (human) enzyme inhibition. P00338. purified LDHA, NADH/diaphorase-resazurin fluorescence; hits give low values. activity change, % (values are at about 110 or 230 µM). hit rate 0.15% among 480,000; in the data active means activity change below about -30%; inconclusive means mostly about -25% to -30%
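Resorufin fluorescence (ex540/em590), read at 0 and 20 min after diaphorase/resazurin addition, reports the NADH left after a 5 min room-temperature reaction of 2 nM human LDH5 with 0.06 mM NADH and 0.2 mM pyruvate.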
PINK1 modulator – changes PINK1 expression. hit rate 0.2% among 410,000. Potency, µM (titrated, usually from 76.6 µM), most hits filed as activators. AID 624263. PINK1 immunofluorescence, high-content cytometry, 24 h; active means well fitted activation curve with a large enough effect; inconclusive means small, poorly fitted or top-dose-only effect; cell line not stated here; further: nearly all actives have a fitted effect of over 65% in size
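Readout is PINK1 immunofluorescence, quantified alongside mitochondrial, cell and nuclear markers by laser-scanning microplate cytometry. Cells from a stable line were exposed to compound titrations (5 concentrations) for 24 hours, with CCCP controls.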
Vif-APOBEC3F blk – Vif-A3F binding inhibition; HeLa A3F-eYFP + Vif (tagged APOBEC3F with the HIV-1 protein that degrades it), YFP fluorescence increase; Potency, µM (top dose mostly 46.1 µM); hit rate 0.2% among 390,000; further: nearly all actives have a fitted effect of over 65% in size
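Fluorescence increase (Ex 488/Em 500-530) after overnight compound treatment at 37 deg C flags inhibition of Vif-driven A3F-eYFP loss in stable HeLa A3F-eYFP/Vif cells seeded overnight beforehand.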
PTHR1 agonist – activates the human parathyroid hormone receptor PTHR1 | Q03431 | HEK293 GP2 PTHR1 cells, GloSensor cAMP luminescence, 1 h | Potency, µM (highest dose often 115 µM), most hits filed as activators | hit rate 0.075% among 410,000 | AID 743266; further: nearly all actives have a fitted effect of over 55% in size
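HEK-293-derived GP2 cells expressing PTHR1 and a GloSensor cAMP reporter, 3,000/well, plated overnight, given luciferin plus IBMX (each 0.5 mM as added) for 1 h at 37 °C, then compound for 1 h at 37 °C. Luminescence was read after 15 min at room temperature.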
Of the large screens only hits and unclear results are named; the others gave an inactive call; ! = not active in a repeat. Hits are enriched below; roughly 0.59% of the tested compounds scored in any of these assays. Unless noted, the call rests on the fitted dose curve; in most records, active means well fitted curve in the direction sought with a large enough effect; inconclusive means small, poorly fitted or top-dose-only effect, or another doubt; inactive means no such curve, though single readings can be large; an effect the other way counts as inactive or inconclusive.

CCOC(=O)CN(CC(=O)NC1(C#N)CCCC1)C1CC1	none (no result: Vif-APOBEC3G blk, mIDH1 inhibitor, PINK1 modulator, Vif-APOBEC3F blk, PTHR1 agonist)
CN(C)c1ccc(/C=C/c2ccncc2)cc1	Vif-APOBEC3G blk inconclusive, Vif-APOBEC3F blk 28µM
CN(C)c1ccc(/C=C/c2cnnc3ccccc23)cc1	Vif-APOBEC3G blk 8.9µM, PINK1 modulator inconclusive (no result: mIDH1 inhibitor, Vif-APOBEC3F blk, PTHR1 agonist)
S=C1Nc2ccccc2CS1	none
COc1ccc(NC(=O)c2sc3nc(-c4ccc(OC)cc4)cc(C(F)(F)F)c3c2N)cc1	Vif-APOBEC3G blk inconclusive, PINK1 modulator inconclusive, Vif-APOBEC3F blk inconclusive
Cc1occc1C(=O)N/N=C/C1=C(N2CCOCC2)C(=C\c2ccc(Cl)cc2Cl)/CC1	PINK1 modulator 32µM
COc1ccc(-c2cc(-c3cccs3)nc3sc(C#N)c(N)c23)cc1	Vif-APOBEC3G blk inconclusive, Vif-APOBEC3F blk 11µM
CN(C)c1ccc(/C=C/c2cncc3ccccc23)cc1	none (no result: mIDH1 inhibitor, Vif-APOBEC3F blk, PTHR1 agonist)
Cc1ccc2c(/C=C/c3ccc(N(C)C)cc3)ccnc2c1	Vif-APOBEC3G blk inconclusive (no result: mIDH1 inhibitor, Vif-APOBEC3F blk, PTHR1 agonist)
COc1ccc(-c2n(Cc3ccccc3)c3ccccc3[n+]2Cc2ccccc2)cc1	PINK1 modulator 11µM
COc1ccc(C(=O)c2sc3nc(-c4ccc(C)cc4)cc(C(F)(F)F)c3c2N)cc1	Vif-APOBEC3G blk 8.9µM, Vif-APOBEC3F blk 1.3µM
CN(C)c1ccc(/C=C\C=C/c2ccnc3ccccc23)cc1	PINK1 modulator 11µM (no result: mIDH1 inhibitor, Vif-APOBEC3F blk, PTHR1 agonist)
CCCCN(CC)C(=O)c1csc(Nc2ccccc2C)n1	none (no result: Vif-APOBEC3G blk, mIDH1 inhibitor, PINK1 modulator, Vif-APOBEC3F blk, PTHR1 agonist)
CN(C)c1ccc(/C=C/c2c[n+](C)cc3ccccc23)cc1	PINK1 modulator 45µM (no result: mIDH1 inhibitor, Vif-APOBEC3F blk, PTHR1 agonist)
Cc1cnc(C(=O)OC(C)C(=O)c2ccc(C(C)(C)C)cc2)cn1 (stereo not drawn)	none (no result: Vif-APOBEC3G blk, mIDH1 inhibitor, PINK1 modulator, Vif-APOBEC3F blk, PTHR1 agonist)
Cc1cc(C)nc(N/N=C/C2=C(N3CCOCC3)C(=C\c3ccc(Cl)cc3)/CC2)n1	Vif-APOBEC3F blk inconclusive
Nc1nccnc1C(=O)NCc1ccccc1OC(F)F	none (no result: Vif-APOBEC3G blk, mIDH1 inhibitor, PINK1 modulator, Vif-APOBEC3F blk, PTHR1 agonist)
O=C(Cc1ccsc1)NCc1cccs1	none (no result: Vif-APOBEC3G blk, mIDH1 inhibitor, PINK1 modulator, Vif-APOBEC3F blk, PTHR1 agonist)
CN(C)c1ccc(/C=C/c2nccc3ccccc23)cc1	Vif-APOBEC3G blk 11µM (no result: mIDH1 inhibitor, Vif-APOBEC3F blk, PTHR1 agonist)
CN(C)c1ccc(/C=C/c2ccnc3ccccc23)c(F)c1	Vif-APOBEC3G blk inconclusive (no result: mIDH1 inhibitor, Vif-APOBEC3F blk, PTHR1 agonist)
CN(C)c1ccc(/C=C/c2ccc3c4ccccc4ccc3[n+]2-c2ccccc2)cc1	mIDH1 inhibitor 29µM, PINK1 modulator 8.9µM!
CC(=O)Nc1sc2c(c1-c1nc3ccccc3s1)CCN(C(C)C)C2	Vif-APOBEC3G blk 11µM, Vif-APOBEC3F blk 11µM
CCN(CCCNC(=O)Cn1nc(Cc2ccncc2)c2ccccc2c1=O)c1cccc(C)c1	none (no result: Vif-APOBEC3G blk, mIDH1 inhibitor, PINK1 modulator, Vif-APOBEC3F blk, PTHR1 agonist)
CC(C)OC(=O)c1cc(NC(=S)Nc2ccc([N+](=O)[O-])cc2)cc(C(=O)OC(C)C)c1	PINK1 modulator 14µM
CC(C)CCNC(=S)Nc1ccc([N+](=O)[O-])cc1	PINK1 modulator inconclusive
S=C1Cc2ccccc2N1	Vif-APOBEC3G blk inconclusive, mIDH1 inhibitor 37µM, Vif-APOBEC3F blk inconclusive
O=C1C=C(Nc2cccc(Cl)c2)CC2(CCCCC2)C1	none (no result: Vif-APOBEC3G blk, mIDH1 inhibitor, PINK1 modulator, Vif-APOBEC3F blk, PTHR1 agonist)
Fc1ccc(/C=C/c2nccc3ccccc23)cc1	none (no result: mIDH1 inhibitor, Vif-APOBEC3F blk, PTHR1 agonist)
CN1CCC(OC(=O)c2cc3cc(Cl)cc(Cl)c3oc2=O)CC1	Vif-APOBEC3G blk 11µM
CN(C)c1ccc(/C=C/c2ccc3ccccc3[n+]2C)cc1	PINK1 modulator inconclusive
Cc1cc2c(N=O)c(NO)ccc2[nH]1	Vif-APOBEC3G blk 5.6µM, Vif-APOBEC3F blk inconclusive
O=C(c1cccc(Br)c1)N(Cc1ccc2cc[nH]c2c1)C1CC1	none (no result: Vif-APOBEC3G blk, mIDH1 inhibitor, PINK1 modulator, Vif-APOBEC3F blk, PTHR1 agonist)
O=c1[nH]c(-c2ccc(-c3cccc(F)c3)o2)nc2ccccc12	none (no result: Vif-APOBEC3G blk, mIDH1 inhibitor, PINK1 modulator, Vif-APOBEC3F blk, PTHR1 agonist)
COc1ccccc1N(C)S(=O)(=O)c1ccc(C(=O)Nc2c(C)cccc2C(C)C)cc1	none (no result: Vif-APOBEC3G blk, mIDH1 inhibitor, PINK1 modulator, Vif-APOBEC3F blk, PTHR1 agonist)
COc1ccc(C(=O)c2sc3nc(C)cc(-c4cccs4)c3c2N)cc1OC	Vif-APOBEC3G blk inconclusive, Vif-APOBEC3F blk inconclusive
Cc1ccc2nccc(/C=C/c3ccc(N(C)C)cc3)c2c1	Vif-APOBEC3G blk 3.5µM (no result: mIDH1 inhibitor, LDHA block, PINK1 modulator, Vif-APOBEC3F blk, PTHR1 agonist)
C(=C\c1c[nH]c2ccccc12)/c1nccc2ccccc12	Vif-APOBEC3G blk 8.9µM (no result: mIDH1 inhibitor, Vif-APOBEC3F blk, PTHR1 agonist)
O=Nc1c(O)[nH]c2ccc(F)cc12	none
Cc1cc(C)c2c(N)c(C(=O)N/N=C/c3cccs3)sc2n1	Vif-APOBEC3G blk inconclusive, PINK1 modulator 25µM, Vif-APOBEC3F blk inconclusive
